# Where “and” joins values, the source holds several entries; their conditions need not be identical. Equal entries are not always repeated. Results filed as inconclusive are left out. Unmarked numbers belong to inactive results. Calls of active or inactive are those of the source. The call rests on the fitted dose curve.
# Tests used:
# [1] = biological target: Bile acid receptor (Homo sapiens) (UniProt Q96RI1); test: qHTS assay for small molecule agonists of farnesoid X receptor signaling (AID 588527); conditions: HEK293T FXR-UAS-bla, beta-lactamase ratio, 16 h; activation: hits give high values;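 further: series mostly up to about 77 µM; 0% = vehicle basal and 100% = reference agonist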
# Chain of Bile acid receptor (Homo sapiens) (Q96RI1 whole entry, looked up): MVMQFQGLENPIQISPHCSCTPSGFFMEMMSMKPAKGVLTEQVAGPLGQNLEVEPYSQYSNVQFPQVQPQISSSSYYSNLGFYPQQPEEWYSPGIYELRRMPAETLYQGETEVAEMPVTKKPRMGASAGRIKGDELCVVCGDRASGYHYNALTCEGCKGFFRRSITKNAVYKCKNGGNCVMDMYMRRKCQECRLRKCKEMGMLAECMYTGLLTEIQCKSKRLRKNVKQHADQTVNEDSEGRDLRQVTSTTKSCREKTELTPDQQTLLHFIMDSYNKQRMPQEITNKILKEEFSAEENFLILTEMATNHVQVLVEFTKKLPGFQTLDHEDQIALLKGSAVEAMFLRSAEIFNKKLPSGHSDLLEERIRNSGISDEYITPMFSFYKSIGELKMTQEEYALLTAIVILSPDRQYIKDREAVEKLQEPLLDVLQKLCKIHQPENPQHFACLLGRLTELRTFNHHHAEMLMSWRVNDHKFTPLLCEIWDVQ
# In short: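 Agonist-mode beta-lactamase reporter in GeneBLAzer FXR-UAS-bla HEK293T cells, titration up to 92 uM, 16 h exposure at 37 C, CCF4 fluorescence. Response scaled to DMSO (0%) and 100 uM chenodeoxycholic acid (100%), then Hill-fitted for EC50 and efficacy.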
# [2] = biological target: Peroxisome proliferator-activated receptor delta (Homo sapiens) (UniProt Q03181); test: qHTS assay for small molecule agonists of peroxisome proliferator-activated receptor delta signaling (AID 588534);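 further: 0% = DMSO basal wells and 100% = positive control agonist at 10 µM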
# Chain of Peroxisome proliferator-activated receptor delta (Homo sapiens) (Q03181 whole entry, looked up): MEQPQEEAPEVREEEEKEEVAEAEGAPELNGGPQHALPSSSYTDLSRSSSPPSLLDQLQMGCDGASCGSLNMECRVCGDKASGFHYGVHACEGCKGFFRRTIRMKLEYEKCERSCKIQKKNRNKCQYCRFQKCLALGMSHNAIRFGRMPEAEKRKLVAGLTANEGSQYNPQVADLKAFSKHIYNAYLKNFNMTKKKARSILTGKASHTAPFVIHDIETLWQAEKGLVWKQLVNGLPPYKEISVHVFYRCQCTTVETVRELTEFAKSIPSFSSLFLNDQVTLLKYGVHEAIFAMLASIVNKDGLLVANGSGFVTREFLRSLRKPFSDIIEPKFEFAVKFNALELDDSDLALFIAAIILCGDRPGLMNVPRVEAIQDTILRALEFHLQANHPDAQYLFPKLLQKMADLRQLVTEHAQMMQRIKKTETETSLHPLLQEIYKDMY
# In short: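 Cells carrying a PPAR-delta beta-lactamase reporter were treated with compounds for 18 h at 37 °C in agonist mode. CCF4 fluorescence was read after 2 h; EC50 and efficacy from Hill fits.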
SMILES,activation [1],outcome [2]
NCCCCCCCCCCCC(=O)O,0.942%,inactive
Cc1c(C(=O)O)cccc1[N+](=O)[O-],-2.92%,inactive
CC(O)CO (configuration not stated),1.32% and -0.791%,inactive
CCCCCO,-1.91%,inactive
O=C(O)c1ccc(O)cc1O,1.07% and -1.82%,inactive
CC(C)c1cccc(C(C)C)c1,-1.96%,inactive
CNC(=O)c1ccccc1,3.12%,inactive
Cc1ccc(C)c(N)c1,-1.33%,inactive
CCOC(C)(C)C,2.11%,inactive
CCCCC(CC)CNCC(CC)CCCC (configuration not stated),-2.36%,inactive
FC(F)(F)c1cccc(Cl)c1,-1.67%,inactive
Nc1cc(Cl)c([N+](=O)[O-])cc1O,-1.43%,inactive
CCC(C)OC(=O)N1CCCCC1CCO (configuration not stated),1.43%,inactive
CC(C)=CCl,-3.14%,inactive
Nc1nc(-c2ccccc2)cs1,2.42%,inactive
Oc1c(Cl)cc(Cl)c(Cl)c1Cl,-1.79% and -2.07%,inactive
Clc1ccccn1,-2.48%,inactive
CCOc1ccc(NC(=O)OC(C)C)cc1OCC,-1.45%,inactive

SMILES,activation [1],outcome [2]
O=C1CCC(=O)O1,-2.49%,inactive
CC(C)O.CC(C)O.CC(C)O.CC(C)O.[Ti],-5.62%,inactive
CCCOCC(C)OCC(C)O (configuration not stated),1.34%,inactive
CC(C)(C)c1ccc(C(=O)O)cc1,-9.49%,inactive
CC(=O)Nc1cccc(N)c1,-3.44%,inactive
CCCCCCCCCCCC[N+](C)(C)[O-],8.79%,inactive
Cc1ccc(S(N)(=O)=O)cc1,0.771% and -1.64%,inactive
C=CC(=O)OCCCC,-3.45%,inactive
CC1COCc2cc3c(cc21)C(C)(C)C(C)C3(C)C (configuration not stated),0.585%,inactive
Cc1ccc(C)c(O)c1,2.07%,inactive
Cc1cccc([N+](=O)[O-])c1C(=O)O,-1.22%,inactive
COC(=O)c1ccc(CNS(C)(=O)=O)cc1S(=O)(=O)NC(=O)Nc1nc(OC)cc(OC)n1,-2.61%,inactive
CCC1CO1 (configuration not stated),-1.53%,inactive
CC(C)C(=O)OCC(C)(C)C(O)C(C)C (configuration not stated),-0.406%,inactive
C[Si]1(C)O[Si](C)(C)O[Si](C)(C)O1,-0.282%,inactive
CC1=CC(=O)NS(=O)(=O)O1,1.83% and 0.839%,inactive
COC(=O)CCCCC(=O)OC,-2.8% and 3.47% and -2.74%,inactive
CCCCC(CC)COC(=O)c1ccc(C(=O)OCC(CC)CCCC)cc1 (configuration not stated),2.72%,inactive

# From PubChem BioAssay (NCATS)
